The target in assay [1] is T1, Hexokinase-4 (Homo sapiens) + Glucokinase regulatory protein (Homo sapiens) (UniProt P35557+Q14397). The assay can be described thus: qHTS assay for inhibitors of recombinant human GCK-GKRP interaction: Diaphorase-coupled assay (AID 743205). In short, it runs like this:
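Resorufin fluorescence (525/590 nm), read each minute over 30 min, reports GCK activity coupled via G6PDH and diaphorase. Reaction: 10 nM GST-GCK, 10 nM FLAG-GKRP, 5 mM glucose, 0.4 mM ATP, 0.15 mM NADP+, 0.1 mM resazurin.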

Assay [2] addresses T1, Hexokinase-4 (Homo sapiens) + Glucokinase regulatory protein (Homo sapiens). Briefly: qHTS assay for inhibitors of recombinant human GCK-GKRP interaction: ADP-Glo assay (AID 743206).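 Also: plate controls were DMSO plus enzyme for no effect and no enzyme for full effect.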 Summed up:
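Pin-transferred compounds meet a 15 nM GST-GCK/15 nM FLAG-GKRP/2 uM S6P mix (dispense concentrations). ATP is then added to 0.4 mM final with 5 mM glucose, and the reaction runs 60 min at room temperature. ADP is quantified luminescently.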

For assay [3] the target is unchanged. The assay can be described thus: qHTS assay for inhibitors of recombinant human GCK-GKRP interaction: HTRF assay (AID 743207).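 Also: 0% = DMSO with GCK present and -100% = DMSO wells lacking GCK.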 In short, it runs like this:
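HTRF read-out (ex 320 nm; 615/665 nm emission) after 60 min RT equilibration of 5 nM GST-GCK, 5 nM FLAG-GKRP, 2 uM S6P, compound and anti-FLAG/anti-GST detection antibodies; signal normalized between DMSO wells with and without GCK.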

Assay [4] in a line: qHTS Assay for Identifying Gametocytocidal Compounds (AID 743244). Also: potency is read from the fitted curve at half-maximal effect.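 As to max response: % is scaled to controls: 0 for no effect and ±100 for the full control effect; actives lower the fluorescent signal which means gametocytes are killed.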 Particulars: P. falciparum 3D7 stage III-V gametocytes, alamarBlue, 72 h; max response: active compounds read low. Summed up: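 Viability read-out was resazurin reduction (alamarBlue, 24 h) measured at Ex 525/Em 598 nm. Beforehand, late-stage (III-V) 3D7 P. falciparum gametocytes at 20,000 cells/well were incubated with compound 72 h at 37C under 5% CO2.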

Assay [5] is described as follows: qHTS assay for measurement of the activity of small molecule inhibitors on Zika virus induced Caspase-3 activity in human iPSC derived neural progenitor cells (hNPCs) (AID 1224857). Also: % of control where 0% means no effect; nearly all actives have a fitted effect of over 65% in size. In short, it runs like this: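 Percent inhibition of virus-induced caspase-3/7 luminescence (Caspase-Glo), scaled between uninfected cells and Zika-infected cells. hNPCs received compound 1 hr before ZIKV at 2 FFU/cell, with 6 hours infection at 37 C.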

A short description of assay [6]: qHTS assay for measurement of the activity of small molecule inhibitors on Zika virus induced Caspase-3 activity in human astrocytoma cells (AID 1224859).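 Also: plate controls were ZIKV-infected untreated cells for no effect and uninfected cells for full effect.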 In short, it runs like this:
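Luminescent caspase-3/7 read-out (30 min reagent, room temperature) in human SNB-19 cells infected 6 h with ZIKV (2 FFU/cell) after 1 h compound pre-incubation; Data were normalised to uninfected and infected wells.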

The nature of assay [7]: Natriuretic polypeptide receptor (hNpr1) antagonism - Pilot counterscreen GloSensor control cell line (AID 1347045; calls by dose curve; also: series mostly up to about 38 µM; % is scaled to controls: 0 for no effect and ±100 for the full control effect). In short, it runs like this: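 HEK293 cGMP-sensor cells; 2% GloSensor reagent 2 h RT; LOPAC compounds in 1:5 titrations 30-50 min; 50 uM SNP 20 min; luminescence pre-read and post-read.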
Assay [8] concerns the target Atrial natriuretic peptide receptor 1 (Homo sapiens) (UniProt P16066). The assay can be described thus: Natriuretic polypeptide receptor (hNpr1) antagonism - Pilot screen (AID 1347049; calls by dose curve;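 also: HEK293 cells with hNpr1 and GloSensor cGMP luciferase stimulated by 0.1 nM hNppA; agonist-evoked cGMP luminescence read 20 min after hNppA addition; series mostly up to about 58 µM; % is scaled to controls: 0 for no effect and ±100 for the full control effect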). Summed up:
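Receptor antagonism read as cGMP-dependent luminescence in hNpr1/pGS-40F HEK293 cells: pre-read after 30 min compound exposure, post-read 20 min after hNppA agonist at 0.1 nM final, all at room temperature, protected from light; A-71915 titration as control.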

Assay [9] addresses Atrial natriuretic peptide receptor 2 (Homo sapiens) (UniProt P20594). The assay can be described thus: Natriuretic polypeptide receptor (hNpr2) antagonism - Pilot subtype selectivity assay (AID 1347050; calls by dose curve; also: % is scaled to controls: 0 for no effect and ±100 for the full control effect). In short, it runs like this: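 Antagonist mode: compounds (LOPAC1280, seven 1:5 dilutions) added 30 min before 1 nM hNppC stimulation of hNpr2-HEK293 cGMP-sensor cells; luminescence read before and 20 min after agonist at ambient temperature.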

A number with no mark means an inactive call. Results filed as inconclusive are left out. The source made the active and inactive calls. Unless noted, calls follow the shape of the dose curve; as a rule, active = well fitted curve in the direction sought with a large enough effect; inconclusive = small, poorly fitted or top-dose-only effect, or another doubt; inactive = no such curve, though single readings can be large; an effect the other way counts as inactive or inconclusive.

Chain of Atrial natriuretic peptide receptor 1 (Homo sapiens) (P16066 whole entry, looked up): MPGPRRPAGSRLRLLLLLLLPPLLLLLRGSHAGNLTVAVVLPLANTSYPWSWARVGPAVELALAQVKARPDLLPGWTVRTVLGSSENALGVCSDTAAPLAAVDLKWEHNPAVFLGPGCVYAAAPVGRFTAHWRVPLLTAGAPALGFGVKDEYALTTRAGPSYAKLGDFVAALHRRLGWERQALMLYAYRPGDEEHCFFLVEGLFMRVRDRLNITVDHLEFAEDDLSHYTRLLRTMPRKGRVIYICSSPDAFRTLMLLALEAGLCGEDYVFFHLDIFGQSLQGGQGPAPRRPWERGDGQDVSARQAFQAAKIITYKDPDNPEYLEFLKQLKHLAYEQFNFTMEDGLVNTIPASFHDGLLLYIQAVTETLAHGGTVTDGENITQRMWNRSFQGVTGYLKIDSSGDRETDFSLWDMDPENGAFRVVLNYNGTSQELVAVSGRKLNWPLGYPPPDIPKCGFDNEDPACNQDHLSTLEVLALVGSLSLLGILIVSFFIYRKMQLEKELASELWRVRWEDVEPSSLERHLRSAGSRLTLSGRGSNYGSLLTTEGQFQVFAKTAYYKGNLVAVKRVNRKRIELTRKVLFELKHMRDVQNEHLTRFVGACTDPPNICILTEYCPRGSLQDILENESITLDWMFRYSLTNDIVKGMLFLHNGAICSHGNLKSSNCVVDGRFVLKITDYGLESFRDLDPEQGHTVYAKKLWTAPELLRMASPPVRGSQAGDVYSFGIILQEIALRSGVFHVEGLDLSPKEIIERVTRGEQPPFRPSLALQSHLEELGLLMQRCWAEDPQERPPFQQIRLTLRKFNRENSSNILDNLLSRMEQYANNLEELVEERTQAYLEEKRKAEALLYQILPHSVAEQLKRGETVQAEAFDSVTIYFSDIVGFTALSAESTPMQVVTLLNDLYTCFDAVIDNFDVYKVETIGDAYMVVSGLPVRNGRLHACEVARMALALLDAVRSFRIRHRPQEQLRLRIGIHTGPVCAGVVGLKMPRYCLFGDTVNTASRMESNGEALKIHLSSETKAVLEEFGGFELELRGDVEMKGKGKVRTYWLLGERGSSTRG
Chain of Atrial natriuretic peptide receptor 2 (Homo sapiens) (P20594 whole entry, looked up): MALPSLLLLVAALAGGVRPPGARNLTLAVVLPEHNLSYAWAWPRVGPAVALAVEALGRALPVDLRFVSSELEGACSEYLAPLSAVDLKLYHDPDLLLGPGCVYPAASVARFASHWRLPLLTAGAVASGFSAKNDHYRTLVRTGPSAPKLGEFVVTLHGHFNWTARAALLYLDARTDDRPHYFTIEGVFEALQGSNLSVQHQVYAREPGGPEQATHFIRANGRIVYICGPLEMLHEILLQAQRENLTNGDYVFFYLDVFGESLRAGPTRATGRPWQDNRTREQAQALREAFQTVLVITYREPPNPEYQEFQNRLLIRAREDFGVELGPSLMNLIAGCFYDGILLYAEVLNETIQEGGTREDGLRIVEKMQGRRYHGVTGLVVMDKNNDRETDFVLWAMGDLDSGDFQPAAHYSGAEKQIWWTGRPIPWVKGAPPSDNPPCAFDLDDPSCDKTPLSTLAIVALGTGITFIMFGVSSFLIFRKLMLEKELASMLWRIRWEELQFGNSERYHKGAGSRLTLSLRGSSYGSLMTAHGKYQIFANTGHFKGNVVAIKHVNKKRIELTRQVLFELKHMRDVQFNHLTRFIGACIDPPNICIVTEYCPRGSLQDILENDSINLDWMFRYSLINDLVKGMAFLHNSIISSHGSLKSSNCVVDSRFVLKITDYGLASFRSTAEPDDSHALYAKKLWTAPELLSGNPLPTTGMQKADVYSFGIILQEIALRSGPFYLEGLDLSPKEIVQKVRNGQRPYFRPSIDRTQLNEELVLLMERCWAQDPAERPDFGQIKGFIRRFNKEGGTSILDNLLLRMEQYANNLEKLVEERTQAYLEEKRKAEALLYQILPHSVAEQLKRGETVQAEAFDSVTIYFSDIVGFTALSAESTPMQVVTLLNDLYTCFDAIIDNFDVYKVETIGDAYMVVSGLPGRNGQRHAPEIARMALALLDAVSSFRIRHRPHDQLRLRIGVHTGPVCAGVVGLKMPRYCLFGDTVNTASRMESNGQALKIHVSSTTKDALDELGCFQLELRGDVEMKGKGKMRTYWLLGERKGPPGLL
T1 sequence (P35557 whole entry, looked up): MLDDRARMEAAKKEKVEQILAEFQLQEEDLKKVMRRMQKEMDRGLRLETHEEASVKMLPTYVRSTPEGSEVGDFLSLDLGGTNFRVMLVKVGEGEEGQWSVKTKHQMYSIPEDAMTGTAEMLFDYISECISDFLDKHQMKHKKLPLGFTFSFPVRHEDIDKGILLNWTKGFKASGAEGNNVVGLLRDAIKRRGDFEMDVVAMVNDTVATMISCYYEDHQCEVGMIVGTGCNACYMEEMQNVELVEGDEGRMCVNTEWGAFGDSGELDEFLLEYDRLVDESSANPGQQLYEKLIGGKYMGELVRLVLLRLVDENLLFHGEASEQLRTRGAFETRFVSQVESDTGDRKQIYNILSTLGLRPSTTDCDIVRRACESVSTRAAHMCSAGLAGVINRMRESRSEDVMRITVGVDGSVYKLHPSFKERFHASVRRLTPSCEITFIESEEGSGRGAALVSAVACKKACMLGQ
T1 sequence (Q14397 whole entry, looked up): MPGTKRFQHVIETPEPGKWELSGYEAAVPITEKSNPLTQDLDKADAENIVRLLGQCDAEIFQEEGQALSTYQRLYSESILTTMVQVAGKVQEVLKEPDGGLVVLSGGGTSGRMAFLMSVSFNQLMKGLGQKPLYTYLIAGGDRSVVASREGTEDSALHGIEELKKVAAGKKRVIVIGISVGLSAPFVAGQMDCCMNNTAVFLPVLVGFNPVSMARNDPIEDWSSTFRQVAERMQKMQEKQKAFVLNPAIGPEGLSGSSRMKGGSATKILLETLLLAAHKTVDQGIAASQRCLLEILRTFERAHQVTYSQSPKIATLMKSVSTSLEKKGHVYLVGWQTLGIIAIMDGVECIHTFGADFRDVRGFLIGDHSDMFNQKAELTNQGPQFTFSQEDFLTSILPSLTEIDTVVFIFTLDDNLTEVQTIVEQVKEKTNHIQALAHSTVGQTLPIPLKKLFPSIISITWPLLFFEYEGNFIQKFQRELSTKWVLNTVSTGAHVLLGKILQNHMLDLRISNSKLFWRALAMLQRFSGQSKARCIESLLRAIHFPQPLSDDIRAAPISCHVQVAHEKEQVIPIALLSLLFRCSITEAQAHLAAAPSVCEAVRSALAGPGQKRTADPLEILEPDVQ

`NCCCCN`: the Potency result in assay [1], in assay [2], in assay [3], in [5], in assay [6] and in assay [7] was “inactive” each time. Moreover, the Potency result in assay [8] and in assay [9] was “inactive” throughout. Besides, in assay [4], the max response is 15.5%.

Take `CN1CCC2(CCN3CCc4c(oc5ccccc45)C3C2)N(C)C1=O` (configuration not stated): the Potency result in [1], in assay [2], in assay [3], in assay [5], in [6] and in assay [7] was “inactive” in each case. Further, the Potency entry in [8] and in assay [9] was “inactive” throughout. Also, in assay [4], the max response is 28.4%.

With `CCN1C(=O)C=CC1=O`, the Potency entry in assay [1], in [2], in assay [3], in assay [5], in assay [6] and in assay [7] was “inactive” in each case. Besides, the Potency result in assay [8] and in [9] was “inactive” throughout. Further, in assay [4], the max response is 14.2%.

Consider `OCC1NCC(O)C(O)C1O` (configuration not stated), for which the Potency entry in assay [1], in assay [2], in assay [3], in assay [5], in assay [6] and in [7] was “inactive” each time. In addition, the Potency result in assay [8] and in assay [9] was “inactive” in each case. For the same compound, the max response in assay [4] was 29.9%.

On to `O=C(O)/C(=C/c1c(C(=O)O)[nH]c2cc(Cl)cc(Cl)c12)c1ccccc1`, for which the Potency entry in [1], in assay [2], in assay [3], in assay [5], in [6] and in assay [7] was “inactive” each time. Further, the Potency entry in [8] and in assay [9] was “inactive” each time. Also, the max response in [4] is 2.21%.

`O=C(O)C1=CCCNC1`: the Potency entry in assay [1], in [2], in assay [3], in assay [5], in [6] and in assay [7] was “inactive” each time. Besides, the Potency entry in assay [8] and in assay [9] was “inactive” in each case. Moreover, in assay [4], the max response is 15%.

Consider `O=[N+]([O-])c1cccc2cn[nH]c12`, for which the Potency result in assay [1], in [2], in [3], in [5], in [6] and in [7] was “inactive” throughout. Also, the Potency result in assay [8] and in assay [9] was “inactive” each time. Besides, the max response in [4] is 8.31%.

Consider `CCCCCC(O)CCCC(=O)O` (configuration not stated), for which the Potency result in [1], in assay [2], in [3], in assay [5], in assay [6] and in assay [7] was “inactive” each time. In addition, the Potency entry in [8] and in [9] was “inactive” throughout. The max response in assay [4] was -4.98%.

In the case of `CCCCCC[C@@H]([C@@H](C)O)n1cnc2c(N)ncnc21`, the Potency entry in [1], in assay [2], in [3], in assay [5], in [6] and in [7] was “inactive” in each case. The Potency result in assay [8] and in [9] was “inactive” throughout. Further, in [4], the max response is 12%.

Take `Nc1nc2c(cnn2CCc2ccccc2)c2nc(-c3ccco3)nn12`: the Potency result in [1], in [2], in [3], in assay [5], in assay [6] and in [7] was “inactive” in each case. Also, the Potency entry in [8] and in [9] was “inactive” throughout. In assay [4], the max response was -5.77%.

With `c1ccc(C(NCc2cccnc2)(c2ccccc2)c2ccccc2)cc1`, the Potency entry in assay [1], in [2], in assay [3], in assay [5], in assay [6] and in assay [7] was “inactive” each time. Besides, the Potency result in assay [8] and in assay [9] was “inactive” in each case. For the same compound, the max response in assay [4] is 16.7%.

For `CCCCCCC(=O)OC1CC(C)(C)NC(C)(C)C1`, the Potency entry in assay [1], in [2], in assay [3], in assay [5], in assay [6] and in assay [7] was “inactive” throughout. Further, the Potency result in [8] and in assay [9] was “inactive” each time. For the same compound, the max response in [4] was -4.67%.

Consider `NCCS(=O)O`, for which the Potency result in assay [1], in assay [2], in assay [3], in assay [5], in assay [6] and in assay [7] was “inactive” each time. Besides, the Potency result in assay [8] and in assay [9] was “inactive” in each case. Further, the max response in assay [4] is 18%.

For `CC(C)NC[C@H](O)COc1ccc(CC(N)=O)cc1`, the Potency result in assay [1], in [2], in assay [3], in [5], in assay [6] and in assay [7] was “inactive” in each case. For the same compound, the Potency result in [8] and in [9] was “inactive” throughout. The max response in [4] was 5.76%.

As to `N=S(=O)(O)Cc1noc2ccccc12`, the Potency result in assay [1], in [2], in assay [3], in assay [5], in assay [6] and in assay [7] was “inactive” throughout. Also, the Potency entry in [8] and in [9] was “inactive” in each case. Further, the max response in assay [4] was 7.99%.

Regarding `O=C(O)/C=C/c1ccc(O)c(O)c1`, the Potency entry in [1], in [2], in assay [3], in [5], in [6] and in [7] was “inactive” in each case. In addition, the Potency entry in assay [8] and in [9] was “inactive” in each case. In assay [4], the max response is 8.93%.

Take `CCCCCCCCCC(=O)NC(CN1CCOCC1)[C@H](O)c1ccccc1` (some centres not stated): the Potency result in [1], in assay [2], in [3], in [5], in [6] and in assay [7] was “inactive” each time. The Potency entry in [8] and in assay [9] was “inactive” each time. The Potency in [4] was 3.55 µM (active).

As for `CCC(=O)N1CCN(C(=O)c2ccccc2)CC1`, the Potency result in assay [1], in [2], in [3], in assay [5], in [6] and in assay [7] was “inactive” each time. Moreover, the Potency entry in [8] and in [9] was “inactive” each time. For the same compound, in [4], the max response was 9.08%.

The values are drawn from PubChem BioAssay (NCATS).
